Screening results as filed in PubChem BioAssay.
This is a sample that favours compounds with a hit; in the whole collection about 5% have one here.
ALR H2O2 inh – blocks human ALR sulfhydryl oxidase activity. P55789. AID 485317. inhibition, % (no concentration beside the values). 3.8% of 290,000 active. purified ALR, DTT oxidation, H2O2 HRP-luminol luminescence;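 active means mean replicate inhibition above about 79%, with every replicate also reaching it, limit read from the data; inconclusive means only one of the two criteria met; inactive means mean below limit and not every replicate reaching it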
PREPL inhibitor – inhibitors of human prolyl oligopeptidase-like enzyme PREPL. Q4J6C6. recombinant PREPL, fluorescence polarization activity-based probe. inhibition, % at 5.96 µM. 0.68% of 320,000 active; in the data active means inhibition above about 43%
AI-2 QS modul – modulates the Vibrio harveyi AI-2 quorum sensing system. Vibrio harveyi JMH597 AI-2 luminescence/OD600 ratio, 9 h; active compounds read low; strain lacks LuxN and CqsS sensors; 0 = neutral-control median. activity change, % at 7.5 µM. 0.4% of 300,000 active. AID 2094; in the data active means activity change below about -75%, passing the limit was not always enough; inconclusive means no clear call, values can overlap the other calls;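 further: luminescence divided by OD600 gain over 9 h not by final OD600 alone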
CHT allo act – allosterically activates the human high affinity choline transporter; 0.49% of 310,000 active; AID 488977; CHT-expressing cells, membrane potential dye, choline EC20; active compounds read high; LV-AA mutant CHT in HEK293 cells; Q9GZV3; B-score at 10 µM;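 active means initial fluorescence not abnormally high and integrated response B-score, plate-corrected, over 3 SD above library mean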
Target sequence (Q9GZV3 whole entry, looked up): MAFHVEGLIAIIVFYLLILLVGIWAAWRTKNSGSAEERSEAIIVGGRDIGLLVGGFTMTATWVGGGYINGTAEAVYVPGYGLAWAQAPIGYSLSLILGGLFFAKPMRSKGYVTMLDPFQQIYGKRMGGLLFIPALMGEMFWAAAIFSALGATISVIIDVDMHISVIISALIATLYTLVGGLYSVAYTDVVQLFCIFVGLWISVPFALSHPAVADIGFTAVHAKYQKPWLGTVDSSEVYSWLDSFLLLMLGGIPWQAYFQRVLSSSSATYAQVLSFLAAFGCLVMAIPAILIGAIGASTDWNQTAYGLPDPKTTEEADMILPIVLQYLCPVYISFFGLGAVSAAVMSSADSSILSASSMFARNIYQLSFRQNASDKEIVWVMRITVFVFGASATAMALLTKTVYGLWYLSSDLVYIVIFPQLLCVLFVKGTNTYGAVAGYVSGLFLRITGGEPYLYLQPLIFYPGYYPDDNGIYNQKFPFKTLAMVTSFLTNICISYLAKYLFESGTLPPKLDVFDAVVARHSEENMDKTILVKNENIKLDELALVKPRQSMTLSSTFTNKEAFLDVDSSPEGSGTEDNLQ
CHT inh – human CHT choline transport inhibition; 0.86% of 310,000 active; B-score at 10 µM; Q9GZV3; AID 488975; CHT-expressing cells, membrane potential dye, choline response; active compounds read low;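 active means B-score over 3 SD under the library average, and starting fluorescence ratio not unusually high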;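 further: choline stimulus applied at its EC90 after an EC20 pre-addition; B-score computed on integrated fluorescence ratio after choline addition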
Large screens that a line does not name were inactive.

CC(=O)Nc1ccc(NC(=O)C(C)OC(=O)C(C)SCC(=O)Nc2ccc(F)cc2)cc1 (centres undefined)	none
Cc1ccc(/C=N/N=C2\SCC(=O)N2CC2CC2)cc1	none
CCOc1ccc(NS(=O)(=O)c2cc(NC(=O)CCS(=O)(=O)c3ccc(C)cc3)ccc2OC)cc1	CHT inh -5.1
CN(C)c1ccc(/C=N/N=C2/SC(CC(=O)O)C(=O)N2c2ccc(O)cc2)cc1 (centres undefined)	ALR H2O2 inh 97
CC(C)CCc1c(O)nc(SCC(C)C)[nH]c1=O	ALR H2O2 inh 89
CCOc1cc(CN2CCN(Cc3ccc(C)o3)C(CCO)C2)ccc1OC (centres undefined)	none
COc1ccc(-n2nnnc2SCC(=O)NC2CCS(=O)(=O)C2)cc1 (centres undefined)	none (no result: AI-2 QS modul, CHT allo act, CHT inh)
O=C(NCC1CCCCC1)c1cccc(-c2ccc(O)cc2)c1	ALR H2O2 inh 82
Cc1ccc(NC(=O)CN(C)C(=O)COC(=O)c2ccc(NC(=O)CC#N)cc2)cc1	ALR H2O2 inh 90 (no result: AI-2 QS modul, CHT allo act, CHT inh)
CSc1ccc(/C=C2\C(=N)N3N=C(CC(=O)N4CCCCC4)SC3=NC2=O)cc1	ALR H2O2 inh 96.3
CCOC(=O)/C(=C\c1cn(C)c2ccccc12)[N+](=O)[O-]	ALR H2O2 inh 95
CC(=O)Nc1ccc(S(=O)(=O)N2CCN=C2SCc2cccnc2)cc1	ALR H2O2 inh 98
COc1ccccc1CNC(=O)C1(c2ccc(Cl)cc2)CC1	none
COCCn1c(SCC(=O)Nc2ccc(C(C)=O)cc2)nc2c([nH]c3ccccc32)c1=O	ALR H2O2 inh 98
CCOC(=O)c1c(C)n(-c2ccc(C)cc2)c2c(CC(C)=O)c(Br)c(OC)c(O)c12	none
CC(=O)C(Cc1ccccc1)NC(=O)CN1c2cccc3cccc(c23)S1(=O)=O (centres undefined)	none (no result: AI-2 QS modul, CHT allo act, CHT inh)
CCCCSc1nc2[nH]ncc2c(=O)[nH]1	none
CC(=O)NC1C(=O)N=C(SCC(=O)Nc2sc3c(c2C#N)CCCCCC3)NC1=O (centres undefined)	ALR H2O2 inh 99
CCOc1ccc(-n2c(Cc3cc(=O)[nH]c(=O)[nH]3)nnc2SC(C)C(=O)OC)cc1 (centres undefined)	ALR H2O2 inh 93
CCNc1ccc2noc3c2c1C(=O)c1ccccc1-3	PREPL inhibitor 107
Nc1ccccc1C(=O)N=Nc1[nH]c(N)c2ccccc12	none
Cc1ccc(NC(=O)COC(=O)c2ccc([N+](=O)[O-])s2)c(C)c1	none
COc1ccc(N2CCN(C(CNS(C)(=O)=O)c3ccco3)CC2)cc1 (centres undefined)	ALR H2O2 inh 92
COc1ccc(-n2cc(-c3ccc(C)cc3)[n+]3c2SCC3)cc1	none
COc1cc(NC(=O)c2ccc(OCc3c(C)noc3C)c(OC)c2)cc(OC)c1	none (no result: AI-2 QS modul, CHT allo act, CHT inh)
O=C1CC(c2ccccc2)CN1C(=O)c1cncc(Br)c1 (centres undefined)	none (no result: ALR H2O2 inh)
O=C(OCC(=O)N(Cc1ccccc1)Cc1ccccc1)c1ccccc1O	none (no result: ALR H2O2 inh, AI-2 QS modul, CHT allo act, CHT inh)
COc1cc(/C=N/Nc2ccc(C(=O)O)cc2)ccc1O	ALR H2O2 inh 99.2
COc1ccc(CCNC(=O)c2cc3c(=O)n4cccc(C)c4nc3n(Cc3ccco3)c2=N)cc1OC	ALR H2O2 inh 76
CCOc1ccc(S(=O)(=O)NCCC(=O)N2CCN(c3ccc(OC)cc3)CC2)cc1	ALR H2O2 inh 77
O=C(CN(c1cccc(C(F)(F)F)c1)S(=O)(=O)c1ccc(Cl)c([N+](=O)[O-])c1)NCc1ccccc1	none
CN(c1ccccc1)S(=O)(=O)c1cccc(NC(=O)CN2C(=O)NC3(CCCCC3)C2=O)c1	PREPL inhibitor 68 (no result: AI-2 QS modul, CHT allo act, CHT inh)
CC(C)c1ccc(NC2CCCN(C(=O)c3cccc4nccnc34)C2)cc1 (centres undefined)	none
Cc1cccc(NC(=O)c2ccc(NC(C)c3ccccc3)c([N+](=O)[O-])c2)n1 (centres undefined)	none
O=[N+]([O-])c1ccc(S(=O)(=O)c2cccc(C(F)(F)F)c2)nc1	none
CCN(CC)c1ccc(NC(=O)C2CC3CCC2C3)cc1 (centres undefined)	ALR H2O2 inh 99
Cc1cccc(-c2nc(CS(=O)CC(=O)N3CCCCC3)c(C)o2)c1 (centres undefined)	ALR H2O2 inh 100
C/C=C/C(=O)OCC(=O)Nc1ccc(SC(F)F)cc1	ALR H2O2 inh 99
COc1cc(C(=O)N/N=C/c2cn(Cc3ccccc3)c3ccccc23)ccc1O	ALR H2O2 inh 84.6 (no result: PREPL inhibitor)
OCC(CO)(CO)NCC(O)CN1c2ccccc2Sc2ccccc21 (centres undefined)	ALR H2O2 inh 98.7
CCOc1c(O)ccc(C2NC(=O)NC(C)=C2C(=O)OC)c1[N+](=O)[O-] (centres undefined)	none
COc1ccc([C@H]2/C=C\CN(C(=O)c3ccc(C)cc3)[C@@H](C)C(=O)N2Cc2ccc(F)cc2)cc1	none
CC(=O)NC(CC(=O)NNC(=O)C(C)Oc1ccccc1F)c1ccccc1 (centres undefined)	none
Cc1cc(O)c(NC(=O)c2ccc(Br)o2)cc1C	none
COC(=O)C1CCN(Cc2ccc(OCCCN3CCN(c4ccc([N+](=O)[O-])cc4)CC3)cc2)CC1	none
COc1ccc(/C=N/N2CCOCC2)cc1O	ALR H2O2 inh 98
CC(NC(=O)Cc1ccc([N+](=O)[O-])cc1)c1ccc2c(c1)OCO2 (centres undefined)	none
Cn1cc(C(c2ccccc2OCC(=O)O)c2cn(C)c3ccccc23)c2ccccc21	ALR H2O2 inh 98.8
CC(=O)NS(=O)(=O)c1cccnc1Nc1ccc(Cl)c(Cl)c1	ALR H2O2 inh 98
Cc1cccc(-n2c(-c3ccoc3C)n[nH]c2=S)c1	ALR H2O2 inh 91.0
Oc1cccc(NC(=S)N=Nc2c(O)[nH]c3ccc(Br)cc23)c1	ALR H2O2 inh 99.1
CC(=O)c1ccc(NC(=O)N2CCN(c3ccc(C)cc3)C(C)C2)cc1 (centres undefined)	ALR H2O2 inh 96
Cc1ccc2[nH]cc(CCNS(=O)(=O)c3ccc(F)cc3)c2c1	none (no result: PREPL inhibitor)
COc1ccc2nc(S(=O)Cc3ncc(C)c(OC)c3C)[nH]c2c1 (centres undefined)	ALR H2O2 inh 97.6
CCOc1ccc(-c2nnc3ccc(SCC(=O)NCc4ccco4)nn23)cc1	none
CNC(=O)N(O)C1N(/N=C/c2ccccc2OC)C(=S)SC1(C)C (centres undefined)	none
O=C(CCN1C(=O)/C(=C/c2cccs2)SC1=S)Nc1ccc(C(=O)O)cc1	none
COC(=O)c1ccc(NC(=S)NNC(=O)c2ccccc2)cc1	ALR H2O2 inh 92.0
Cc1ccc(N2CN=c3s/c(=C\c4cccnc4)c(=O)n3C2)cc1	none
C/C(=N\Nc1cccc([N+](=O)[O-])c1)c1cc(F)ccc1O	none
CC1=NN(C(=O)c2csc(C)c2)C(O)(C(F)(F)F)C1 (centres undefined)	none
O=C(Nc1nc(=S)ss1)c1ccc(Cl)cc1Cl	CHT inh -9.22
Cn1cc(C(=O)NC2CCCCC2)c(=O)c2cc(S(=O)(=O)N3CCCC3)ccc21	none (no result: ALR H2O2 inh)
Cn1nc(SCC(=O)O)sc1=S	none
COc1cc(C(C)=O)ccc1OCCCOc1cccc2cccnc12	none
CCCC[C@@H]1C[C@H]1[C@@H](NC(=O)c1ccco1)c1ccccc1C(F)(F)F	none
O=C1CCCCN1CCCC(=O)N1CCCC(Nc2ccccc2)C1 (centres undefined)	ALR H2O2 inh 99
Cc1cccc(NC(=O)Nc2ccncc2)c1	ALR H2O2 inh 84.5
COc1ccccc1OCC(O)Cn1c(=N)n(CCN2CCCCC2)c2ccccc21 (centres undefined)	none
